# This is a sample that favours compounds with a hit; in the whole collection about 13% have one here.
# HCV inh = qHTS Assay for Inhibitors of Hepatitis C Virus (HCV). Huh7.5.1 HCVcc-Cre infection, luciferase reporter, 44 h. Potency, µM (series often up to 41.8 µM), hits mostly inhibitors. 340,000 tested, 3.4% active; active means well fitted inhibition curve with a large enough effect; inconclusive means small, poorly fitted or top-dose-only effect, or another doubt; inactive means no such curve, though single readings can be large or run the other way
#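 Infectious HCVcc-Cre (~0.5 moi) was added to cells just after compound, with cells seeded 4 h earlier at 1,000 per well. Luciferase activity after 44 h culture reported infection; substrate was incubated 15 min at room temperature before reading.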
# Marburg entry inh = qHTS for inhibitors of binding or entry into cells for Marburg Virus. 300,000 tested, 1.8% active. AID 540276, 2011. Potency, µM (titrated, usually from 37.8 µM), most hits filed as inhibitors. Marburg virus pseudotyped entry inhibition, cell reporter; calls by dose curve; tested in HEK293 cells
# CHX counter = Cycloheximide Counterscreen for Small Molecule Inhibitors of Shiga Toxin; cell reporter, cycloheximide protein synthesis inhibition counterscreen; max response, %; 300,000 tested, 12% active; AID 2314, 2010; in the data active means max response mostly above about 13%, no sharp cut-off; inactive means mostly below about 14%; further: read at 38.3 µM for the half of the compounds with a filed dose
# FMDV antiviral = High Throughput Screening for Foot and Mouth Disease Virus Antivirals. FMDV antiviral cell-based qHTS. Potency, µM (top dose mostly 57.9 µM), usual class: inhibitors. 410,000 tested, 1.2% active; calls by dose curve; tested in HEK293T cells; further: read-out not given here; nearly all actives have a fitted effect of over 45% in size
# LASV entry inh = qHTS for Inhibitors of binding or entry into cells for Lassa Virus; Lassa virus pseudotype entry inhibition, cell reporter; Potency, µM (top dose mostly 37.9 µM), hits mostly inhibitors; 300,000 tested, 1.2% active; calls by dose curve; tested in HEK293 cells; further: nearly all actives have a fitted effect of over 50% in size
# Shiga inhibitor = A qHTS for Small Molecule Inhibitors of Shiga Toxin; AID 2315, 2010; inhibition, % at 38.7 µM; 290,000 tested, 9.2% active; Vero cells, Shiga toxin protein synthesis inhibition reporter; in the data active means inhibition mostly above about 28%, no sharp cut-off; inactive means mostly below about 43%
# A number is an active result; – = inactive; ? = inconclusive; · = no result given.
SMILES,HCV inh,Marburg entry inh,CHX counter,FMDV antiviral,LASV entry inh,Shiga inhibitor
CCOC(=O)/C=C/C(=O)Nc1cc(S(=O)(=O)Nc2ccc(OC)cc2)ccc1N1CCOCC1,?,?,·,32µM,?,·
O=C(NCCc1c[nH]c2ccccc12)C1CCC(Cn2c(=S)[nH]c3ccccc3c2=O)CC1 (stereo unspecified),4.5µM,?,–,–,?,–
CNC(=O)c1[nH]cnc1C(=O)Nc1ccc(F)cc1,–,·,–,–,·,–
O=C1C=C(c2ccccc2)CC(c2cccs2)C1n1cnc([N+](=O)[O-])c1 (stereo unspecified),–,–,–,–,–,–
O=C(COc1ccc(Br)cc1Br)NC(=S)Nc1cccc(CO)c1,–,?,97,–,–,87
CC(C)c1ccccc1-n1c(SCC(=O)N2CCc3ccccc3C2)nc2ccccc2c1=O,10µM,?,–,?,?,–
O=C1CC[C@@H]2CC3(C[C@@H]4CCN1[C@H]24)Nc1cc(Cl)ccc1NC3=NC1CCCCC1 (stereo partly specified),–,·,·,–,·,·
CCOC(=O)C1(Cc2cccc(F)c2)CCN(Cc2c(C)nn(CC)c2C)CC1,12.6µM,·,–,?,·,–
O=C(NC1CCCC1)c1ccccc1-c1nc2ccccc2[nH]1,?,–,–,–,–,–
O=C(Nc1ccc(F)cc1F)N1CCCC(c2nc(-c3ccc(F)cc3)no2)C1 (stereo unspecified),?,–,23,–,–,–
Cc1nn(C(=O)c2ccccc2)c(C)c1Sc1ccc(Cl)cc1,·,·,·,28µM,–,·
CN(C)S(=O)(=O)N1CCc2ccc(NC(=O)c3ccc(C(F)(F)F)cc3)cc2C1,7.9µM,·,27,?,·,·
C=CCn1cc(C(=O)NCc2ccco2)c(=O)c2cc(S(=O)(=O)N3CCCCCC3)ccc21,?,?,–,–,–,–
O=C1/C(=C\c2ccc(Cl)c(Cl)c2)CN(C(=O)CCN2CCOCC2)C/C1=C/c1ccc(Cl)c(Cl)c1,?,?,·,3.2µM,?,·
CCCC(C)NC(=O)/C=C/c1cccc([N+](=O)[O-])c1 (stereo unspecified),–,–,11,–,–,–
CN1CCN(c2ccc([N+](=O)[O-])cc2Cl)CC1,–,–,–,–,?,–
CC1Sc2ccc(S(=O)(=O)N(C)Cc3ccccc3)cc2NC1=O (stereo unspecified),?,–,–,28µM,?,–
Nc1ccc(C(=O)c2cccs2)cc1,–,–,–,–,–,–
Brc1ccc(-c2nnc(-c3cccc(Br)c3)o2)cc1,–,?,–,–,–,–
Cc1ccc(NC(=O)c2ccc(CNS(=O)(=O)c3ccc4c(c3)C(C)(C)C(=O)N4C)cc2)cc1C,·,·,·,35.5µM,?,·
C[C@@H](C(=O)Nc1ccc2c(c1)OCO2)n1c(=O)[nH]c2ccccc2c1=O,–,–,–,–,–,29
O=C(COC(=O)[C@@H]1CCCN1C(=O)c1cccs1)NCCc1ccccc1,–,–,–,–,–,–
CCC(=O)Nc1nc(-c2ccccc2)nc(SC)c1C(C)=O,?,·,–,–,·,–
Cn1nc(-c2ccccc2)c(CN2CCN(c3ncccn3)CC2)c1Cl,–,·,–,–,·,–
Cc1ccc(C(=O)Nc2cnc3sc(C)nn3c2=O)cc1,–,–,37.0,–,?,58.3
SMILES,HCV inh,Marburg entry inh,CHX counter,FMDV antiviral,LASV entry inh,Shiga inhibitor
Cc1ccc(NC(=O)NCC2CCN(Cc3cccc(Cl)c3)CC2)c(Cl)c1,13µM,·,–,–,·,–
COc1ccc(N(C)C(=O)c2cc3c(s2)-c2ccc(Cl)cc2S(=O)(=O)C3)c(OC)c1,?,·,–,28µM,·,–
O=c1c2ccccc2nc2c3ccccc3cnn12,?,·,40.4,–,·,78.2
CCc1cccc(NC(=O)CCNS(=O)(=O)c2ccc3c(c2)CCN3C(C)=O)c1,·,–,·,–,–,·
CC(C)(C)C(=O)N1Cc2cc(N3CCOCC3)ccc2-n2nncc2C1,·,·,·,–,·,·
O=c1[nH]c2ccccc2c2nc3ccccn3c12,?,–,39.7,–,–,50.6
N#CCOC(=O)/C=C/c1ccc2c(c1)OCO2,–,?,22.1,–,–,–
Cc1cc(=O)n2[nH]c(N)c(N=Nc3ccccc3F)c2n1,?,?,–,–,–,–
O=C(/C=C/c1ccc(Cl)cc1)N(Cc1ccccc1)c1ccccn1,–,–,21,–,?,107
Cc1sc2ncn(CC(=O)NCC(=O)N(C)Cc3ccccc3)c(=O)c2c1C,–,–,–,–,–,–
O=C(NC1CCCCCC1)c1c2c(nc3ccccc13)CCN(Cc1ccccc1)C2,?,?,–,–,–,–
CCC(C)NC(=O)CN1C(=O)CC(C)(C)S(=O)(=O)c2ccccc21 (stereo unspecified),–,·,–,–,·,–
C/C(CC(=O)Nc1ccccn1)=N\NC(=O)C(=O)Nc1cccc(C)c1,–,–,–,–,–,–
Cc1ncsc1CCOC(=O)c1ccc([N+](=O)[O-])cc1,–,–,25,–,–,41
CS(=O)(=O)Nc1ccc(C2=NN(C(=O)c3ccco3)C(c3cccc(F)c3)C2)cc1 (stereo unspecified),?,11.2µM,–,–,?,–
Cc1cc(C(=O)NCCN2CCN(c3cccc(Cl)c3)CC2)n(-c2ccccc2)n1,?,7.31µM,–,?,7.31µM,–
O=C(N/N=C/c1ccccn1)c1ccc(NC(=O)c2ccccc2Cl)cc1,?,–,–,–,–,–
Cc1ccc(C(=O)OCC(=O)Nc2ccc3c(c2)OCO3)cc1S(=O)(=O)N1CCOCC1,–,–,–,–,?,–
CCOC(=O)c1[nH]cnc1N=Nc1c(O)ccc2ccccc12,7.9µM,?,–,–,?,–
CCC(C)NC(=O)C1CCN(C(=O)N(C)C)CC1 (stereo unspecified),–,?,–,·,–,–
CC(=O)c1cccc(NC(=O)N2CCCC2C(=O)NCc2ccccc2)c1 (stereo unspecified),–,–,–,–,?,–
COc1ccc(CNC(=O)COC(=O)c2cc(-c3ccc(Cl)s3)nc3ccccc23)cc1,–,–,–,–,–,–
O=C(NCCC1=CCCCC1)C1COc2ccccc2O1 (stereo unspecified),–,?,20,–,–,54
NC(=O)c1ccc(NC(=O)Nc2ccc3c(c2)OCO3)cc1,–,·,33.9,–,·,46.6
CCOc1ccc(/C=C/C(=O)C(C(N)=O)=C2SCCS2)cc1,–,?,34,–,–,57
O=C(CSc1nc2ccccc2c(=O)n1-c1ccccc1)N1CCc2ccccc2C1,12.6µM,?,–,?,10µM,–
C/C(=N\Nc1cccc(Cl)c1)c1ccncc1,?,·,24,–,·,–
CCCCC(=O)Nc1ccc(C2C(=O)c3ccccc3C2=O)cc1,10µM,–,·,?,?,·

# Source: PubChem
